The results in this text go back to PubChem BioAssay AID2546 (National Center for Advancing Translational Sciences (NCATS), 2010).

In all, about 310,000 compounds went through this assay and about 11,000 (3.5%) were called active. Not shown: some 8% with an inconclusive outcome. Calls follow the shape of the dose curve; as a rule, active = well fitted inhibition curve with a large enough effect; inconclusive = small, poorly fitted or top-dose-only effect, or effect the other way; inactive = flat fitted curve, though single readings scatter. Shown is part of a subset that was picked to be rich in actives.
% is scaled to controls: 0 for no effect and ±100 for the full control effect; potency is read from the fitted curve at half-maximal effect.

The nature of this test: VP16 counterscreen qHTS for inhibitors of ROR gamma transcriptional activity.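 Also: Gal4-VP16 expression switched on by copper sulfate through the metallothionein promoter; nearly all actives have a fitted effect of over 50% in size.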 The conditions noted are these: Drosophila S2 Gal4-VP16 UAS-luciferase, luminescence, 20 h; series mostly up to 53.6 µM; activity, negative = inhibition: at the top concentration. Background: The purpose of a counterscreen is to sort out artefacts and off-target activity.
As to `COc1ccc(OCc2cn3c(C)cc(C)nc3n2)cc1`, the “activity, negative = inhibition” value is -21.6% (inactive). On the same count and under the same terms, with `O=C(CN(C(=O)CCC(=O)Nc1nccs1)c1ccc(F)cc1)NCc1ccc2c(c1)OCO2` the figure was -4.7% (inactive); with `CC1COc2ccccc2N1C(=O)c1ccc(F)cc1` (configuration not stated), 8.51% (inactive); with `COc1ccc2c(C)c(CCC(=O)NC3CC3)c(=O)oc2c1C`, 16.5% (inactive). For the compound `O=C(NC(=S)NC1CCCCC1)c1ccc(Cl)cc1`, the “activity, negative = inhibition” value was -0.126% (inactive).

With `CC1=CC(C)(C)Nc2ccc(OC(=O)CN3C(=O)C4CCCCC4C3=O)cc21` (configuration not stated), the Potency is 7.94 µM (active). Turning to `C[C@H](NC(=O)[C@@H]1Cc2ccccc2CN1C(=O)OC(C)(C)C)C(=O)NC1CCCC1`, the “activity, negative = inhibition” value is -1.53% (inactive). With `S=C(NCc1ccc(Cl)cc1)NC12CC3CC(CC(C3)C1)C2`, the Potency was 3.16 µM (active). For `Oc1c(C(c2ccccn2)N2CCOCC2)ccc2cccnc12` (configuration not stated), the Potency is 2.82 µM (active).

Take `O=C(Nc1cccc(Cl)c1)Nc1nnc(-c2ccccc2)o1`: the “activity, negative = inhibition” value is -17.2% (inactive).

Turning to `COc1ccc(N2CCC(CNC(=S)Nc3c(C)cccc3C)C2)cc1` (configuration not stated), the Potency was 2.24 µM (active).

With `O=C(c1cc(C(F)(F)F)cc(C(F)(F)F)c1)N1CCC2(CCCN(c3ccccn3)C2)CC1`, the Potency was 12.6 µM (active). Take `COc1cc(C(=O)NCc2nnc(SCC(=O)Nc3nc4ccc(C)cc4s3)o2)cc(OC)c1OC`: the Potency is 3.16 µM (active). `CCC1(C)Cc2c(sc3nnn(CC(=O)Nc4ccc(Cl)cc4)c(=O)c23)CO1` (configuration not stated): the “activity, negative = inhibition” value is -0.473% (inactive). On to `COc1ccc(Nc2ncnc3ccc(OC)cc23)cc1`, for which the “activity, negative = inhibition” value is -2.23% (inactive). `CCC(=O)Nc1ccc(C(=O)Nc2ccc3c(c2)C(=O)N(CC2CCCO2)C3=O)cc1` (configuration not stated): the “activity, negative = inhibition” value is -24.9% (inactive). Still for that read-out and setting: in the case of `COc1ccc(/C=N/NC(=O)C2CC2)c(OC)c1OC` it was -0.0485% (inactive); in that of `Cn1cncc1COC(=O)c1ccc(Cl)cc1`, -0.0903% (inactive). For `S=C(NCCc1ccccc1)N1CCCCC1`, the “activity, negative = inhibition” value is -1.99% (inactive). Regarding `O=C(c1cc2ccccc2o1)N1CCN(c2cccc(C(F)(F)F)c2)CC1`, the “activity, negative = inhibition” value was -18.6% (inactive). Same read-out and setting: in the case of `CCCC(=O)N(CCc1ccccc1)Cc1nc2ccccc2c(=O)[nH]1` it was -2.29% (inactive); in that of `CCc1cccc(OC2OC(CO)C(O)C(O)C2NC(C)=O)c1` (configuration not stated), 3.54% (inactive). Still for that read-out and setting: in the case of `COc1ccc(OC)c(S(=O)(=O)N2CCCC(C(=O)NCCc3ccccc3)C2)c1` (configuration not stated) it was 3.86% (inactive). Turning to `Cc1ccc(CNC(=O)Cc2cn(C)c3ccccc23)cc1`, the “activity, negative = inhibition” value was -17.6% (inactive).

Consider `COc1ccccc1-c1n[nH]c2c1[C@H](C)CC[C@H]2C(C)C`, for which the Potency was 12.6 µM (active). For the compound `COc1ccccc1Cc1nc(-c2ccc(C)cc2)no1`, the “activity, negative = inhibition” value was 4.89% (inactive). Regarding `COc1ccc(CC(=O)Nc2nc(-c3ccc(F)c(F)c3)cs2)cc1OC`, the Potency is 15.8 µM (active). With `CCN(CC)c1ccc(/C=N/NC(=O)c2cnccn2)c(O)c1`, the Potency was 5.62 µM (active). Regarding `Cc1cccc(C(=O)Nc2ccccc2N2CCN(c3ccc(F)cc3)CC2)c1`, the “activity, negative = inhibition” value is -2.23% (inactive).

As for `C/C(=N\NC(=S)NCc1ccccc1)C1CCCCC1`, the Potency is 1 µM (active).

Regarding `CCOc1ccc(/C=N/NC(N)=S)cc1`, the Potency is 10 µM (active). In the case of `COc1cccc(OC)c1C(=O)NC(=S)Nc1ccc(N2CCOCC2)c(Cl)c1`, the “activity, negative = inhibition” value was -28.6% (inactive). The same measure, in the same setting: with `COc1ccc(NC(=O)CSc2nncc(=O)n2N)cc1OC` the figure was -8.72% (inactive); with `O=CN1CCN(C(=O)c2ccc3c(c2)OCO3)CC1`, 5.96% (inactive).

Take `Cc1ccc(NC2CCCN(C(=O)CCc3cn[nH]c3)C2)cc1C` (configuration not stated): the “activity, negative = inhibition” value was -6.86% (inactive). On the same count and under the same terms, in the case of `CS(=O)(=O)c1ccc(Cl)c(NC(=O)Nc2ccccc2)c1` it was 8.24% (inactive). `CCC(CC)COC(=O)C1=C(C)NC(=O)NC1c1ccc([N+](=O)[O-])cc1` (configuration not stated): the “activity, negative = inhibition” value was -3.51% (inactive). For the compound `CCC1CCCCN1C(=S)Nc1ccc(S(=O)(=O)Nc2ncccn2)cc1` (configuration not stated), the “activity, negative = inhibition” value is -18.2% (inactive). With `CCCc1ccc(OCCNC(=O)c2ccccc2Br)cc1`, the “activity, negative = inhibition” value was -1.36% (inactive).

For the compound `C/C(=N\NC(=O)c1ccccc1F)c1ccccn1`, the Potency is 1.12 µM (active). As for `COc1cc(SC)ccc1C(=O)NCCOc1ccccc1Cl`, the “activity, negative = inhibition” value was 4.25% (inactive).

For `CCc1ccc(/C=N/NC(=O)c2nnn(-c3nonc3N)c2CN2CCc3ccccc32)cc1`, the “activity, negative = inhibition” value was -19.6% (inactive). On the same count and under the same terms, in the case of `Oc1ccc(-n2nnnc2SCc2c(F)cccc2Cl)cc1` it was -5.26% (inactive). On to `CCC(C)[C@H](NC(=O)N1CCn2c1nc1ccccc12)C(=O)NCc1ccc(OC)cc1` (some centres not stated), for which the “activity, negative = inhibition” value was -29.5% (inactive). In the case of `COc1cccc(NC(=S)NCCCN2CCOCC2)c1`, the “activity, negative = inhibition” value is -18% (inactive).

In the case of `CC(NC(=O)C(=O)NN=C1CCC(C(C)(C)C)CC1)c1ccccc1` (configuration not stated), the “activity, negative = inhibition” value is 2.98% (inactive). In the case of `COCc1ccc(C(=O)NC2CC(C)(C)Cc3c2cnn3-c2ccc(C)cc2)o1` (configuration not stated), the “activity, negative = inhibition” value was -21.6% (inactive). Same read-out and setting: with `Cc1ccc(C)c(N2CCN(C(=O)CCCCn3c(=O)[nH]c4ccccc4c3=O)CC2)c1` the figure was -1.55% (inactive); with `CC(=O)Nc1cccc(NC(=O)c2ccc3c(c2)CCN3S(C)(=O)=O)c1`, -2.68% (inactive). Consider `O=C(Nc1ccncc1)Nc1ccc(F)cc1`, for which the “activity, negative = inhibition” value was -1.61% (inactive). With `CCOC(=O)c1cccnc1NC(=O)c1ccncc1`, the “activity, negative = inhibition” value was -16% (inactive). Regarding `CC(C)CC(=O)NC(=S)Nc1cc(C(=O)O)ccc1Cl`, the “activity, negative = inhibition” value was -1.81% (inactive).
